Potency, activity and outcome data for twelve molecules are collected here from PubChem BioAssay (NCATS).

The structures appear in SMILES notation. Results filed as inconclusive are left out. Activity calls are given as the source filed them. Unless noted, calls follow the shape of the dose curve; as a rule, active = well fitted curve in the direction sought with a large enough effect; inconclusive = small, poorly fitted or top-dose-only effect, or another doubt; inactive = no such curve, though single readings can be large; an effect the other way counts as inactive or inconclusive.

One test concerns the target Furin (Homo sapiens) (UniProt P09958). As to the kind of experiment: Furin counterscreen qHTS for Zika virus inhibitors (AID 1347149). Also: nearly all actives have a fitted effect of over 70% in size. Also: potency is read from the fitted curve at half-maximal effect.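 As to activity change, negative = inhibition: purified recombinant full-length human furin enzyme at 5 nM; fluorescence gain from furin cutting a BOC-RVRR-AMC peptide substrate over 15 min; top concentration of the series differs between compounds; plate controls were no-inhibitor control for no effect and no-enzyme control for full effect.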 The essentials: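 Counterscreen measures cleavage of 2 microM BOC-RVRR-AMC, below its ~15 microM Km, by 5 nM full-length human furin at pH 7.0 after a 15-min compound preincubation. Inhibition derives from the 15-min fluorescence increase at 37C.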

Test [1] has as its system Zika virus NS2B-NS3 protease (unlinked). As to the kind of experiment: Optimization of GU AMC qHTS for Zika virus inhibitors: Unlinked NS2B-NS3 protease assay (AID 1347151). Also: nearly all actives have a fitted effect of over 80% in size. In short, it runs like this: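 Noncovalent complex of NS2B hydrophilic domain and NS3 protease domain, 25 nM final, in 10 mM Tris-HCl pH 8.0, 0.01% Tween 20. AMC fluorescence change over 15 min at room temperature was fitted to a 4-parameter Hill equation.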
(In qHTS, concentration-response curves come from the screen itself.)

A short description of test [2]: HepG2 cells viability qHTS for Zika virus inhibitors (AID 1347168). Also: % is scaled to controls: 0 for no effect and ±100 for the full control effect. In short, it runs like this:
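To flag cytotoxic protease inhibitors, viability is measured by ATP-dependent luminescence (CellTiter Glo) after cells attached overnight receive compound for 24 to 48 hours in DMEM with 4% FBS.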

The nature of test [3]: Tertiary RLuc qRT-PCR qHTS assay for Zika virus inhibitors (AID 1347169). Also: nearly all actives have a fitted effect of over 55% in size. Also: potency is read from the fitted curve at half-maximal effect. As to activity change, negative = inhibition: top concentration of the series differs between compounds; % is scaled to controls: 0 for no effect and ±100 for the full control effect. In short, it runs like this: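 Vero cells (1,000 per well) plated overnight at 37 degrees C, treated with compound in DMSO, then infected with recombinant ZIKV-RLuc (Cambodian) at MOI 1-2 for 48-72 hrs. Live-cell Renilla luciferase substrate added; luminescence read after 1-1.5 hrs.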
(In qPCR the cycle at which signal appears reflects the starting amount.)

Test [4] deals with Catechol O-methyltransferase (Homo sapiens) (UniProt P21964). As to the kind of experiment: Confirmatory Screen for Target Class Profiling of Small Molecule Inhibitors of Methyltransferases (AID 1745852; calls by dose curve; also: potency is read from the fitted curve at half-maximal effect). To be noted: MTase-Glo luminescence, SAH detection, recombinant enzyme; measured here: COMT max response; stronger effect = lower value.
Test [5] addresses Guanidinoacetate N-methyltransferase (Homo sapiens) (UniProt Q14353). Described as above. The settings on record: activity change, negative = inhibition: at 57.3 µM (top of the series) unless noted.
For test [6], the target named is Nicotinamide N-methyltransferase (Homo sapiens) (UniProt P40261). The description is as above. To be noted: MTase-Glo luminescence, SAH detection, recombinant enzyme; measured here: NNMT max response; stronger effect = lower value.
Test [7] concerns the target Phenylethanolamine N-methyltransferase (Homo sapiens) (UniProt P11086). The description is as above. The settings on record: MTase-Glo luminescence, SAH detection, recombinant enzyme; measured here: PNMT max response; stronger effect = lower value.
Test [8] concerns the target Glutathione peroxidase 1 (Homo sapiens) (UniProt P07203). As to the kind of experiment: Primary qHTS Assay for Inhibitors of Recombinant Selenoprotein Glutathione Peroxidase 1 (GPX1) (AID 1845191). Also: % is scaled to controls: 0 for no effect and ±100 for the full control effect; nearly all actives have a fitted effect of over 65% in size. The essentials:
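GPX1 10 nM, GR 100 nM, GSH 1 mM, NADPH 0.5 mM, CHP 0.5 mM (final). 30-min cpd preincubation, RT. Ex340/Em450 read t=0, t=15 min.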

Test [9] addresses Phospholipid hydroperoxide glutathione peroxidase GPX4 (Homo sapiens) (UniProt P36969). The test is described as follows: Primary qHTS Assay for Inhibitors of Recombinant Selenoprotein Glutathione Peroxidase 4 (GPX4) (AID 1845192). Also: % is scaled to controls: 0 for no effect and ±100 for the full control effect; nearly all actives have a fitted effect of over 65% in size. To be noted: outcome: dose series up to 50 µM unless noted. The essentials: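 qHTS, GR-coupled: GPX4 200 nM + cpd 30 min RT → GSH 1 mM, NADPH 0.5 mM, GR 100 nM → CHP 0.5 mM start; fluor 340/450 at t0 and t15 min; no-enzyme wells as control.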

The subject of test [10] is Zika virus NS2B-NS3 protease (linked construct). As to the kind of experiment: Confirmatory screen NINDS AMC qHTS for Zika virus inhibitors (AID 1347152). Also: nearly all actives have a fitted effect of over 70% in size. Also: potency is read from the fitted curve at half-maximal effect.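 As to activity change, negative = inhibition: AMC fluorescence gain from cleaved Bz-Nle-KRR-AMC substrate over 15 min; top concentration of the series differs between compounds.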 In short, it runs like this: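 Purified NS2B-NS3 protease with NS2B hydrophilic domain linked to NS3 protease domain by flexible linker, 1 nM final in 10 mM Tris-HCl pH 8.0, 0.01% Tween 20. Compounds preincubated 15 min, room temperature; Bz-Nle-KRR-AMC 10 microM (Km 18.3 µM); 15-min fluorescence change, 4-parameter Hill fit.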

Test [11] concerns Zika virus NS2B-NS3 protease (unlinked complex). As to the kind of experiment: Confirmatory screen GU AMC qHTS for Zika virus inhibitors (AID 1347153). Also: nearly all actives have a fitted effect of over 70% in size. In short, it runs like this:
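Unlinked NS2B-NS3 complex (25 nM) in 10 mM Tris-HCl pH 8.0, 0.01% Tween 20 preincubated 15 min with compound, then 10 microM Bz-Nle-KRR-AMC (Km 18.3 µM). Fluorescence change over 15 min, normalized, Hill-fitted.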

In test [12] the target is Cytochrome P450 3A4 (Homo sapiens) (UniProt P08684). As to the kind of experiment: qHTS Assay for Inhibitors and Substrates of Cytochrome P450 3A4 (AID 884). Also: % is scaled to controls: 0 for no effect and ±100 for the full control effect; nearly all actives have a fitted effect of over 50% in size. In short, it runs like this: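 Luminescent readout of luciferin produced by CYP3A4 (20 nM) dealkylation of Luciferin-PPXE, 25 uM (its KM). NADPH-driven reaction ran 60 min at RT after 10 min compound preincubation; data scaled to 57 uM ketoconazole as 100% inhibition.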

Test [13] can be described thus: Confirmation and Secondary Assay for Modulators of Hemoglobin Beta Chain Splicing at IVS2 654 locus (AID 910). Also: % of control where 0% means no effect. In short, it runs like this: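 HeLa cells stably carrying EGFP interrupted by mutant beta-globin IVS2-654 intron (CMV-driven) were treated with compound for 2 days at 37C; corrected splicing was scored as total peak GFP intensity per well (488 nm excitation, 500-520 nm emission).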

Test [14] is described as follows: Confirmation and Secondary Assay for Modulators of Hemoglobin Beta Chain Splicing at IVS2 705 locus (AID 930).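 Also: HeLa cells stably expressing the EGFP-705 splicing reporter; GFP fluorescence per well restored by corrected splicing of the IVS2-705 intron in EGFP; % of control where 0% means no effect.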 In short, it runs like this:
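HeLa cells stably carrying EGFP interrupted by mutant beta-globin intron 2 (IVS2-705) treated 2 days at 37C with compound; 500 nM antisense PNA as control. Correct splicing read as total peak GFP intensity per well by laser-scanning cytometry.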

A short description of test [15]: ZIKV-mCherry secondary qHTS for Zika virus inhibitors (AID 1347158). Also: top concentration of the series differs between compounds. The essentials:
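Compounds were tested in Vero monkey kidney cells infected with recombinant mCherry-expressing Zika virus at MOI 1 for 48-72 h at 37 °C. Fixed cells were nuclear-stained and imaged, and infection rate was taken as the fraction of mCherry-positive cells.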

Test [16] deals with Zika virus NS2B-NS3 protease (linked construct). As to the kind of experiment: 384 well plate NINDS Rhodamine confirmatory qHTS for Zika virus inhibitors (AID 1347164).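 Also: fluorescence from protease cleavage of Ac-LKRR-rhodamine 110 substrate; potency is read from the fitted curve at half-maximal effect; nearly all actives have a fitted effect of over 65% in size.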 The essentials: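 Linked protease at a final 5 nM, 30 nM or 60 nM was preincubated ~15 min with compounds, then given 10 microM Ac-LKRR-Rhodamine 110. Fluorescence (ex 485/em 538 nm) after 25 min in the dark at room temperature.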

The subject of test [17] is Zika virus NS2B-NS3 protease. As to the kind of experiment: Primary screen GU AMC qHTS for Zika virus inhibitors (AID 1347154). Also: nearly all actives have a fitted effect of over 70% in size. In short, it runs like this:
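Unlinked Zika NS2B hydrophilic domain/NS3 protease domain noncovalent complex (25 nM final) in 10 mM Tris-HCl pH 8.0, 0.01% Tween 20, with AMC peptide substrate. Fluorescence (ex 340, em 450 nm) change over 15 min, room temperature; percent inhibition fitted to 4-parameter Hill equation.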

A short description of test [18]: Primary qHTS for small molecule stabilizers of the endoplasmic reticulum resident proteome: Secreted ER Calcium Modulated Protein (SERCaMP) assay (AID 1508630). Also: % is scaled to controls: 0 for no effect and ±100 for the full control effect. The essentials:
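The SH-SY5Y reporter protocol was run at 3 concentrations up to 38.3 uM (primary) or 11 concentrations (follow-up): 16 h compound, 100 nM thapsigargin for 4 h, then extracellular luciferase luminescence.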

Chain of Furin (Homo sapiens) (P09958 whole entry, looked up): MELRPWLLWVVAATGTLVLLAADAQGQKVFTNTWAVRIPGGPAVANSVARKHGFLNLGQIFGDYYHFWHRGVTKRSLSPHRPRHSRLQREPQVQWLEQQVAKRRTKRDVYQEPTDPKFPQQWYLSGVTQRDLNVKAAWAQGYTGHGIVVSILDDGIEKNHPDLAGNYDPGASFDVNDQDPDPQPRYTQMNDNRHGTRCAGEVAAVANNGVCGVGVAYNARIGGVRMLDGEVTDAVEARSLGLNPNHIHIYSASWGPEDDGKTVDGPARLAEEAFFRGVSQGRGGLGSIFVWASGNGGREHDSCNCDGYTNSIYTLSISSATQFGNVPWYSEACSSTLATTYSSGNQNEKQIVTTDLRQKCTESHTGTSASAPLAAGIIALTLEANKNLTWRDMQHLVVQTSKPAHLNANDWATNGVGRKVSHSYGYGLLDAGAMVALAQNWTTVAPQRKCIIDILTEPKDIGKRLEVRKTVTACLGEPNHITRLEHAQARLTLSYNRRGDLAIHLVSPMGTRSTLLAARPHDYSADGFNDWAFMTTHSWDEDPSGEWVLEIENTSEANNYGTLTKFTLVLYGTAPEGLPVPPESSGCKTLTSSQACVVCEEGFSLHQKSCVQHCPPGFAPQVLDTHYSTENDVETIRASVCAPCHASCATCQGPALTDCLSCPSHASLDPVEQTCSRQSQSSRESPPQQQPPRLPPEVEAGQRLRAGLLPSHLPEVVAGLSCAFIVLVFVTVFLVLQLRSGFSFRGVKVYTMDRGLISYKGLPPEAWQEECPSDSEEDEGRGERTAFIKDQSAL
Chain of Catechol O-methyltransferase (Homo sapiens) (P21964 whole entry, looked up): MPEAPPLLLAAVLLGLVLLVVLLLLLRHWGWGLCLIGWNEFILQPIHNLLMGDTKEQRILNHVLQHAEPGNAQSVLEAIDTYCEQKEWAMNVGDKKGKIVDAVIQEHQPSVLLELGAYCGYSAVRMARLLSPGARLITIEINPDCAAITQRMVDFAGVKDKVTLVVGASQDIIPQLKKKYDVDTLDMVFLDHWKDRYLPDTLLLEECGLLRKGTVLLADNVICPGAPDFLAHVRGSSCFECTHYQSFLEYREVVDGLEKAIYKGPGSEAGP
Chain of Nicotinamide N-methyltransferase (Homo sapiens) (P40261 whole entry, looked up): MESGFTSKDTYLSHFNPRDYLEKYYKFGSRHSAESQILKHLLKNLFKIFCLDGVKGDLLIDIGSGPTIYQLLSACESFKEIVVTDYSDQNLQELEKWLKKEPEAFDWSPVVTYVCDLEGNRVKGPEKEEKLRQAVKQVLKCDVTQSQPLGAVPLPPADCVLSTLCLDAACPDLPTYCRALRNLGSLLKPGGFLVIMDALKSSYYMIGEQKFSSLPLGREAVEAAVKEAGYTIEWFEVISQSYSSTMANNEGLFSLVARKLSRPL
Chain of Phenylethanolamine N-methyltransferase (Homo sapiens) (P11086 whole entry, looked up): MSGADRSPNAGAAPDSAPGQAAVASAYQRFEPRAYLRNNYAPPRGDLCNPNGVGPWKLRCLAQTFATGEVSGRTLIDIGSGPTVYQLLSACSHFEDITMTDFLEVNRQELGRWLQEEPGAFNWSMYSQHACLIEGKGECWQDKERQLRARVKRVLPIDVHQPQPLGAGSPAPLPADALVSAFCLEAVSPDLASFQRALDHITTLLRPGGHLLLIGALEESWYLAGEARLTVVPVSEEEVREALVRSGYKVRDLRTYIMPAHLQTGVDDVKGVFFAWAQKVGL
Chain of Phospholipid hydroperoxide glutathione peroxidase GPX4 (Homo sapiens) (P36969 whole entry, looked up): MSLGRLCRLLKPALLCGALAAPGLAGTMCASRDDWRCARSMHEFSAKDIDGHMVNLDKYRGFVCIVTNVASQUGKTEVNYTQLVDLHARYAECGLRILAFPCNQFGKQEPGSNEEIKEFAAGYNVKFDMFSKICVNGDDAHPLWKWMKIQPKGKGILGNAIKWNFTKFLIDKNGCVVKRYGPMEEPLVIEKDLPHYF
Chain of Glutathione peroxidase 1 (Homo sapiens) (P07203 whole entry, looked up): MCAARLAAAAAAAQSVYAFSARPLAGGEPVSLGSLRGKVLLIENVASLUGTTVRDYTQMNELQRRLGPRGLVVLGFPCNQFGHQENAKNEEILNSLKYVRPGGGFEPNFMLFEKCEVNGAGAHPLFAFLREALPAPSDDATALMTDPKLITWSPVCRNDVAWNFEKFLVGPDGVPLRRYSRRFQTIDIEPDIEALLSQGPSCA
Chain of Cytochrome P450 3A4 (Homo sapiens) (P08684 whole entry, looked up): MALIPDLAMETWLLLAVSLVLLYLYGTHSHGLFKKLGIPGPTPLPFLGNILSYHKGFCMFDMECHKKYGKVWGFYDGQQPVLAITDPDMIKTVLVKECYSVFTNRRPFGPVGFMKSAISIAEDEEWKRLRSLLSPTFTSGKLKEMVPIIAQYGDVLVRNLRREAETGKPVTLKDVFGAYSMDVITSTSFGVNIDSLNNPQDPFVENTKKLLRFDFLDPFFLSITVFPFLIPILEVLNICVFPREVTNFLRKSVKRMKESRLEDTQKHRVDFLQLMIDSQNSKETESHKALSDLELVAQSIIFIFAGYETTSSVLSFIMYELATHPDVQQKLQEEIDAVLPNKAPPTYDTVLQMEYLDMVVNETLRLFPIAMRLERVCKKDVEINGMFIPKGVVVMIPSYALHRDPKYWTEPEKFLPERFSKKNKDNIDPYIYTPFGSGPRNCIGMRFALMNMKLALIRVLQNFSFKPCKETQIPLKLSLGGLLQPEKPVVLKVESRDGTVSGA

For the molecule `COc1ccc(C(=O)Nc2ccc(C(=O)OCc3cc(=O)n4nc(C5CC5)sc4n3)cc2)cc1`, in the test with Furin (Homo sapiens), the Potency was 13.2 µM (active).

On to `Nc1ncnc2c1ncn2[C@@H]1O[C@H](C[C@@H](N)CC[C@H](N)C(=O)O)[C@@H](O)[C@H]1O`, for which the Potency entry (in the test with Furin (Homo sapiens); in [1]; in [2]; in [3]) was “inactive” throughout. Further, the values for the activity in test [4], in test [6] and in test [7] were -81.8%, -74.5% and -86.5%, respectively. The Potency in test [5] is 21.7 µM (active).

For `C[S+](CC[C@H](N)C(=O)O)C[C@H]1O[C@@H](n2cnc3c(N)ncnc32)[C@H](O)[C@H]1O` (some centres not stated), the Potency result (in the test with Furin (Homo sapiens); in test [1]; in [2]; in test [3]; in test [8]; in [9]) was “inactive” in each case.

For `COc1ccc(-c2ccnc(N[C@H]3CO[C@H]4[C@@H]3OC[C@@H]4NS(=O)(=O)c3ccc4ccccc4c3)n2)cc1`, the Potency result (with Furin (Homo sapiens); in test [10]; in test [11]) was “inactive” in each case.

As for `O=C1C2=C(Nc3ccccc3SC2c2ccc(Cl)c(Cl)c2)c2ccccc21` (configuration not stated), the Potency result with Furin (Homo sapiens) is “inactive”.

On to `CC(C)(C)c1ccc(NC(=O)O[C@@H]2CO[C@H]3[C@@H]2OC[C@@H]3Nc2nccc(-c3ccc(-c4ccccc4)cc3)n2)cc1`, for which the Potency with Furin (Homo sapiens) is 62.2 µM (active). Moreover, the Potency result in [10] and in test [11] was “inactive” each time.

For `CC(=O)NC(CC(C)C)C(=O)NC(CC(C)C)C(=O)NC(C=O)CCCN=C(N)N` (configuration not stated), the Potency entry with Furin (Homo sapiens) is “inactive”.

On to `CCOc1ccc(C2C(=O)N(C3CCCCC3)CC(=O)N2Cc2ccc(F)cc2)cc1OC` (configuration not stated), for which the Potency result (with Furin (Homo sapiens); in test [1]; in test [2]) was “inactive” throughout.

Regarding `CC1O[C@@H](O[C@@H]2C(O)C[C@H](O[C@@H]3C(O)C[C@@H](OC4CC[C@@]5(C)C6CC(O)[C@@]7(C)C(C8=CC(=O)OC8)CC[C@@]7(O)C6CC[C@@H]5C4)OC3C)OC2C)CC(O)[C@H]1O` (some centres not stated), the Potency result (in [12]; with Furin (Homo sapiens); in test [1]) was “inactive” in each case. The outcome in test [13] and in test [14] was “inactive” throughout. In test [3], the Potency was 1.17 µM (active).

Take `O=C(O)c1cccc(-c2cc(C(F)(F)F)ccc2Cl)c1`: the Potency entry (with Furin (Homo sapiens); in test [10]; in test [11]; in [15]; in test [3]) was “inactive” in each case.

With `O=C(O)COc1ccc(-c2nccc3c2C(=O)N(Cc2cccc(C(F)(F)F)c2)CC(COc2ccc(OC(F)(F)F)cc2)O3)cc1` (configuration not stated), the Potency was 49.4 µM (active) in the test with Furin (Homo sapiens), 22.1 µM (active) in test [10], 22.1 µM (active) in test [11] and 25.1 µM (active) in test [16]. Moreover, in test [3], the Potency result was “inactive”.

For the molecule `C[C@H]1O[C@@H](O[C@H]2[C@@H](O)C[C@H](O[C@H]3[C@@H](O)C[C@H](O[C@H]4CC[C@]5(C)C6C[C@@H](O)[C@]7(C)[C@@H](C8=CC(=O)OC8)CC[C@]7(O)C6CC[C@@H]5C4)O[C@@H]3C)O[C@@H]2C)C[C@H](O)[C@@H]1O` (some centres not stated), the Potency entry (with Furin (Homo sapiens); in test [1]; in [17]; in test [18]) was “inactive” throughout. Further, the Potency in test [3] was 0.294 µM (active).
